# Test results: ChEMBL document CHEMBL1961873, “Compounds: GSK PKIS; Assays: Nanosyn kinase panel” (2012)
# Legend:
# [1] = target: T1, Muscle, skeletal receptor tyrosine-protein kinase (Homo sapiens) (UniProt O15146); conditions: at 1 µM;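 also: reported value is the mean percent inhibition of MuSK kinase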
# T1 sequence (whole entry): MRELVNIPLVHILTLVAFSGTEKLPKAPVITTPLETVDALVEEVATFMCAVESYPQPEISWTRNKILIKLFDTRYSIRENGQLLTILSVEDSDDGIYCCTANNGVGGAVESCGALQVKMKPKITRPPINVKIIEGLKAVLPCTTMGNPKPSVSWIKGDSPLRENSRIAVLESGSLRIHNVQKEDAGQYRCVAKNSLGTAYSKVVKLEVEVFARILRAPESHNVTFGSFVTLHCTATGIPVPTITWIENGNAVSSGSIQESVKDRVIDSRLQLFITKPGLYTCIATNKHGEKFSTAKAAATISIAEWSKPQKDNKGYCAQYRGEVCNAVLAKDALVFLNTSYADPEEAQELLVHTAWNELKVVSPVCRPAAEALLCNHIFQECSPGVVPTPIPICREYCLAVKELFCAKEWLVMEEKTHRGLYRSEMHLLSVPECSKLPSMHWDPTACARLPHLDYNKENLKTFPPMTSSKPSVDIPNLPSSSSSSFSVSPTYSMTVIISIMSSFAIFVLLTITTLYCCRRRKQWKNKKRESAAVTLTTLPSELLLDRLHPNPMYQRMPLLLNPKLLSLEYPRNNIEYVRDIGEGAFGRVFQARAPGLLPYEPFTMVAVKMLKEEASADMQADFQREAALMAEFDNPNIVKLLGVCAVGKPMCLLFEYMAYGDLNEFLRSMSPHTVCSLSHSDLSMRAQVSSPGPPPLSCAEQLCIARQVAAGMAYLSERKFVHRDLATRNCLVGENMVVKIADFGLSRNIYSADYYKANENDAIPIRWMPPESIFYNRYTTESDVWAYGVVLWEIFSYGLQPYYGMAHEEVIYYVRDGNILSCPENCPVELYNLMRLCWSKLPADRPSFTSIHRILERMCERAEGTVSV
# [2] = target: Platelet-derived growth factor receptor alpha (Homo sapiens) (UniProt P16234); conditions: at 0.1 µM
# [3] = target: Platelet-derived growth factor receptor alpha (Homo sapiens) (UniProt P16234); conditions: at 1 µM
# [4] = test system: Platelet-derived growth factor receptor alpha (Homo sapiens), P16234 [D842V]; conditions: at 0.1 µM
# [5] = test system: Platelet-derived growth factor receptor alpha (Homo sapiens), P16234 [D842V]; conditions: at 1 µM
# [6] = test system: Platelet-derived growth factor receptor alpha (Homo sapiens), P16234 [T674I]; conditions: at 0.1 µM
# [7] = test system: Platelet-derived growth factor receptor alpha (Homo sapiens), P16234 [T674I]; conditions: at 1 µM
# [8] = test system: Platelet-derived growth factor receptor alpha (Homo sapiens), P16234 [V561D]; conditions: at 0.1 µM
# [9] = test system: Platelet-derived growth factor receptor alpha (Homo sapiens), P16234 [V561D]; conditions: at 1 µM
# [10] = target: Platelet-derived growth factor receptor beta (Homo sapiens) (UniProt P09619); conditions: at 0.1 µM
# [11] = target: Platelet-derived growth factor receptor beta (Homo sapiens) (UniProt P09619); conditions: at 1 µM
# [12] = target: Tyrosine-protein kinase FRK (Homo sapiens) (UniProt P42685); conditions: at 0.1 µM
# [13] = target: Tyrosine-protein kinase FRK (Homo sapiens) (UniProt P42685); conditions: at 1 µM
# [14] = target: Protein-tyrosine kinase 2-beta (Homo sapiens) (UniProt Q14289); conditions: at 0.1 µM
# [15] = target: Protein-tyrosine kinase 2-beta (Homo sapiens) (UniProt Q14289); conditions: at 1 µM
# [16] = target: Proto-oncogene tyrosine-protein kinase receptor Ret (Homo sapiens) (UniProt P07949); conditions: at 0.1 µM
# [17] = target: Proto-oncogene tyrosine-protein kinase receptor Ret (Homo sapiens) (UniProt P07949); conditions: at 1 µM
# [18] = test system: Proto-oncogene tyrosine-protein kinase receptor Ret (Homo sapiens), P07949 [V804L]; conditions: at 0.1 µM
# [19] = test system: Proto-oncogene tyrosine-protein kinase receptor Ret (Homo sapiens), P07949 [V804L]; conditions: at 1 µM
# [20] = test system: Proto-oncogene tyrosine-protein kinase receptor Ret (Homo sapiens), P07949 [Y791F]; conditions: at 0.1 µM
# Sequence of Proto-oncogene tyrosine-protein kinase receptor Ret (Homo sapiens), P07949 [Y791F] (P07949 whole entry Y791F): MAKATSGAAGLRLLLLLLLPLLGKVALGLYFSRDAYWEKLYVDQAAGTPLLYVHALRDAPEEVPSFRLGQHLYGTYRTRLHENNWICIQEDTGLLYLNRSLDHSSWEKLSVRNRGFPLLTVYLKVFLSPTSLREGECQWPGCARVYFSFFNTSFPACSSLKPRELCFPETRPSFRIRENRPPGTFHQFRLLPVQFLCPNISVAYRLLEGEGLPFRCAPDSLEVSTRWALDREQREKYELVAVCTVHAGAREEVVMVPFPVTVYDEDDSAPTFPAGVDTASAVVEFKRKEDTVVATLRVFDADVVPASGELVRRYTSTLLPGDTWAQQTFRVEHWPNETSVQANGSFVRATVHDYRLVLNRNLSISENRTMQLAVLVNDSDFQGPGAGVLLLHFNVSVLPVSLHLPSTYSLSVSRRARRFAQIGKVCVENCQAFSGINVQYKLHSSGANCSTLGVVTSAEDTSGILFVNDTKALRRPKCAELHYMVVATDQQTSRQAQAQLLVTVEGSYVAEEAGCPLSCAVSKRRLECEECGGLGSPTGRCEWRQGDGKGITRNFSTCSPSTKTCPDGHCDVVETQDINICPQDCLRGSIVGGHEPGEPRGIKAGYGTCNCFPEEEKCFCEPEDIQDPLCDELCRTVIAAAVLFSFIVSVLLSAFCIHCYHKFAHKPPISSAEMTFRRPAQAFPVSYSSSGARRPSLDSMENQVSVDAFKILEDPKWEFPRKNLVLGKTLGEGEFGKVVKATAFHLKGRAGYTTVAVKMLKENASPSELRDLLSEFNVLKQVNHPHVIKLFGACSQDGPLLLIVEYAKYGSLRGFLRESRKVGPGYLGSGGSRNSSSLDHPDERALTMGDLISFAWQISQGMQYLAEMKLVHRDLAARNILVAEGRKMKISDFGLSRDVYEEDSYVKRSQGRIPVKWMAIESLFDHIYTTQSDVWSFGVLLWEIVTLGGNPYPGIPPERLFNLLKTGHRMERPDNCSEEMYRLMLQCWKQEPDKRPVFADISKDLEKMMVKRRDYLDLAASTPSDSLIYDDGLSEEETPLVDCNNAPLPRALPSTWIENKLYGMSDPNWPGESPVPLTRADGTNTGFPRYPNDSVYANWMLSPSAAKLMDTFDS
# Sequence of Platelet-derived growth factor receptor alpha (Homo sapiens), P16234 [T674I] (P16234 whole entry T674I): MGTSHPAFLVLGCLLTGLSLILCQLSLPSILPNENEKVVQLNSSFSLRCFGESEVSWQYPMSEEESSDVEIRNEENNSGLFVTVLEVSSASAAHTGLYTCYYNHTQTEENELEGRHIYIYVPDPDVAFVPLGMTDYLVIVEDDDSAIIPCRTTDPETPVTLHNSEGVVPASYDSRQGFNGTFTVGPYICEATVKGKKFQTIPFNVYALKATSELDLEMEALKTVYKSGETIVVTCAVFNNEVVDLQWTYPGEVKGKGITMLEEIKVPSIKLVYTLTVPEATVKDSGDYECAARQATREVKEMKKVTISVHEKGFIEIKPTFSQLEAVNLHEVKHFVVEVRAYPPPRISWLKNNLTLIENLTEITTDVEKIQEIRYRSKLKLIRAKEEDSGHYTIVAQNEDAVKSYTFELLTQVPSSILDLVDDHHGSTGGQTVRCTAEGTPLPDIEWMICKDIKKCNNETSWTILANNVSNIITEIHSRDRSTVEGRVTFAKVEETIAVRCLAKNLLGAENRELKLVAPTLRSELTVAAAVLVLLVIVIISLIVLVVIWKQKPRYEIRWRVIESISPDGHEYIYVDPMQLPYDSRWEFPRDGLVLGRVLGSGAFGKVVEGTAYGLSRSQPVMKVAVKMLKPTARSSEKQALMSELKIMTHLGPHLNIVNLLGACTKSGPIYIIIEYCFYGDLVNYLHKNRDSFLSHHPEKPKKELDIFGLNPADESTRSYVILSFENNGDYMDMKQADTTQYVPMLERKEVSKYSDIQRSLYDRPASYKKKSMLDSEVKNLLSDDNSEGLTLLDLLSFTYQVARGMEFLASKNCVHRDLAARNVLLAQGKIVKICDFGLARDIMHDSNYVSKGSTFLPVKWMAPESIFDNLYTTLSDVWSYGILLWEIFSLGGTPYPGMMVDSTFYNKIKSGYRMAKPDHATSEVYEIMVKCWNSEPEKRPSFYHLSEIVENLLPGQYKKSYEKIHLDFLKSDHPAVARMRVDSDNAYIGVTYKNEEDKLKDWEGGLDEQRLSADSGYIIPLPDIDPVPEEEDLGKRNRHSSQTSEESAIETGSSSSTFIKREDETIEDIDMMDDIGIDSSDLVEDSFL
# Sequence of Platelet-derived growth factor receptor alpha (Homo sapiens) (P16234 whole entry): as the sequence (P16234 whole entry T674I) above, with I674T counted along it
# Sequence of Platelet-derived growth factor receptor beta (Homo sapiens) (P09619 whole entry): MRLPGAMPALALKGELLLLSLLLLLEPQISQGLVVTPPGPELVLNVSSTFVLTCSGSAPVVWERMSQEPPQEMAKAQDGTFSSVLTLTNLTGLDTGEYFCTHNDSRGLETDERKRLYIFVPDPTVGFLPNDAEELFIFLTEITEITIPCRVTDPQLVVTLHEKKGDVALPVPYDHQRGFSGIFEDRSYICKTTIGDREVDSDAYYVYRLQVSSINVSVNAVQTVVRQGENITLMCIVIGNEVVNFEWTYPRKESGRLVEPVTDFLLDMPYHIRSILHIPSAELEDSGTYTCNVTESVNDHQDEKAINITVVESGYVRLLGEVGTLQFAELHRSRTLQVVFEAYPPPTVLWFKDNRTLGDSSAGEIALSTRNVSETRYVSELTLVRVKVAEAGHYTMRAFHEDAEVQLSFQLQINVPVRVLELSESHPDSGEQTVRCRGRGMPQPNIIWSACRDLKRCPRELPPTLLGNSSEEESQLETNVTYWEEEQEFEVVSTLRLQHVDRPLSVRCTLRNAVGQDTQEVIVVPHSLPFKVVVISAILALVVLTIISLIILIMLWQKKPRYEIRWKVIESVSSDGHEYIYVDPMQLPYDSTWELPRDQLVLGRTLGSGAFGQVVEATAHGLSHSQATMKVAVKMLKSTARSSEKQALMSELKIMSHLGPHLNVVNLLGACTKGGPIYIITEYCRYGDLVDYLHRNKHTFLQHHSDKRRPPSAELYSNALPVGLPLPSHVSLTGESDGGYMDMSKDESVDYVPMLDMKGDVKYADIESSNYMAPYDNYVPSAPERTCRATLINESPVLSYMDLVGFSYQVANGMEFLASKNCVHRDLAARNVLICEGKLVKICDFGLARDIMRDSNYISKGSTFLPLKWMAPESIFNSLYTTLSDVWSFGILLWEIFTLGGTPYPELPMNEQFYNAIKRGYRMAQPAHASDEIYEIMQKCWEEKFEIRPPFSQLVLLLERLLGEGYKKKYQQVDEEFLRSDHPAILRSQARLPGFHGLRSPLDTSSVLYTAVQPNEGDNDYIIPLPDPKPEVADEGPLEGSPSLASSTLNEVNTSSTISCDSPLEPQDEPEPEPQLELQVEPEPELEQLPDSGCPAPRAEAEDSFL
# Sequence of Tyrosine-protein kinase FRK (Homo sapiens) (P42685 whole entry): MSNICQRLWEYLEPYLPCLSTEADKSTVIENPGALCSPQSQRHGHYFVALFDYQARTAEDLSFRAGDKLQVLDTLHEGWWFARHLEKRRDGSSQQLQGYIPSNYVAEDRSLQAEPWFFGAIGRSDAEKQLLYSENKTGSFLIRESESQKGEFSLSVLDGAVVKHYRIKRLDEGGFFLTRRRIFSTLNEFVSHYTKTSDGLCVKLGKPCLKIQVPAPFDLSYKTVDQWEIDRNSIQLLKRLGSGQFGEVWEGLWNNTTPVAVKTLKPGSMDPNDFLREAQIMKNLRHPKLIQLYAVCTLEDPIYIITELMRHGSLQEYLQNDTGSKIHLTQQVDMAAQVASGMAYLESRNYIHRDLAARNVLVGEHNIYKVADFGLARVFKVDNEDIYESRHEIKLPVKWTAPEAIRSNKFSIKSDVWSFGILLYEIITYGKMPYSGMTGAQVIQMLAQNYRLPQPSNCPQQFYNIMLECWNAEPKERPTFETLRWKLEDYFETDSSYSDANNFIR
SMILES,inhibition [1] [%],inhibition [2] [%],inhibition [3] [%],inhibition [4] [%],inhibition [5] [%],inhibition [6] [%],inhibition [7] [%],inhibition [8] [%],inhibition [9] [%],inhibition [10] [%],inhibition [11] [%],inhibition [12] [%],inhibition [13] [%],inhibition [14] [%],inhibition [15] [%],inhibition [16] [%],inhibition [17] [%],inhibition [18] [%],inhibition [19] [%],inhibition [20] [%]
CCN(CC)Cc1ccc(Nc2nccc(-c3cnn4ncccc34)n2)cc1,30.5,17.5,55.5,10.1,51.1,6.93,34.9,18,64.2,29.1,71.8,2.63,3.76,24.8,81.3,4.61,12.8,2.46,16.3,5.39
O=C1NC(=O)C(c2cccc(Cl)c2)=C1Nc1ccc(Cl)c(C(=O)O)c1,3.32,5.36,9.61,0.72,1.68,6.92,5.66,2.77,0.49,1.55,8.9,-0.46,2.48,7.05,6.6,7.27,3.52,5.17,7.71,3.26
NCc1ccc(-n2c(-c3nonc3N)nc3cnccc32)cc1,8.78,10.2,18,9,16.1,8.3,17.7,2.5,8.66,9.08,37.3,1.83,1.83,11.2,9.24,5.69,7.7,7.22,9.65,7.37
CN(c1ccc(NC(=O)Nc2c(Cl)cccc2Cl)cc1)c1ccnc(Nc2cccc(CS(C)(=O)=O)c2)n1,89.9,69.3,86.6,6.78,28.6,72.1,97.5,78.7,91.2,52.4,77.7,3.86,14.5,55.1,29.7,23.8,48.6,13.2,41,24.4
O=C1Nc2ccc(I)cc2C1=Cc1cc(Br)c(O)c(Br)c1,6.35,2.96,9.37,2.93,3.36,2.82,5.91,3.34,7.24,0.08,2.27,2.55,4.15,5.41,3.05,5.98,7.84,1.81,12,6.36
O=C(Nc1n[nH]c2cc(-c3ccccc3)ccc12)C1CC1,4.91,8.78,20.4,2.33,8.97,4.04,9.67,4.85,19.4,6.45,13.3,2.92,2.17,11.3,7.93,4.67,5.93,1.54,0.17,4.42
O=C1Nc2ccccc2/C1=C/Nc1ccc(-n2cncn2)cc1,30.9,10.5,45.5,4.56,24.2,13.1,67.2,10.8,44.8,7.25,33.4,2.78,3.04,11.7,24.7,15.4,48.6,20.2,67.3,12.9
COc1cc(N2CCN(C(C)C)CC2)ccc1Nc1nc(Nc2ccc(F)cc2C(=O)NC[C@@H](O)CO)c2cc[nH]c2n1,3.79,6.23,14.1,1.85,5.49,6.54,9.18,4.51,4.42,1.36,5.07,2.85,4.03,87.3,96.5,5.61,8.19,5.31,18.4,6.02
O=C(NCC1CC1)c1ccc(-c2cccc(C(=O)NC3CC3)c2)cc1,7.49,8.93,6.92,-0.01,-0.59,4.42,0.5,-0.78,2.85,9.04,8.57,1.88,0.07,1.01,8.49,3.9,7.06,1.77,7.1,8.82
O=C(Nc1ccc(Oc2ccc3[nH]c(NC(=O)c4ccccc4)nc3c2)cc1)Nc1cc(C(F)(F)F)ccc1F,63.9,27.8,78.4,1.94,8.54,13,83.1,25.5,79.4,9.24,31.1,1.86,2.1,5.27,14.2,62.6,90.2,25.4,78.7,38.6
Fc1ccc(-c2ncn(C3CCNCC3)c2-c2ccnc(Oc3ccc(Oc4ccccc4)cc3)n2)cc1,8.37,3.69,9.58,0.69,1.95,2.85,6.65,2.74,3.75,2.57,3.75,2.37,2.86,3.19,6.71,2.36,5.4,3.16,7.16,15.6
COc1cc2ncn(-c3cc(OCc4cccs4)c(C(N)=O)s3)c2cc1OC,12.1,36,77.6,19.4,72.8,7.11,57.7,24.7,72.9,31.2,72.5,1.41,1.32,3.08,6.94,11.9,43.5,7.23,24.7,15
C/C(Nc1ccc(S(N)(=O)=O)cc1)=C1/C(=O)Nc2ccccc21,30.9,13.8,53.2,4.56,33.6,34.4,95.7,25,62,9.96,43.1,1.09,0.76,-1.67,17.8,6.38,35.9,13,53.9,5.97
C[C@@H](Oc1cc(-n2cnc3ccc(OC4CCN(C)CC4)cc32)sc1C(N)=O)c1ccccc1Cl,40.8,29.3,69,10.5,53.6,8.48,58,14.5,65,26.3,70.8,3.35,3.66,4.13,11.7,3.19,16.5,2.32,15.8,6.79
Nc1nccc(-c2c(-c3ccc(F)cc3)ncn2C2CCC(O)CC2)n1 (stereo not given),4.37,2.63,21.6,2.7,14.2,0.95,0.82,5.61,21.1,5.21,30.3,-0.89,5.08,-2.8,2.44,3.09,19.3,0.11,5.11,3.7
COc1ccc(C2=C(N3CCc4ccccc43)C(=O)NC2=O)cc1,6.74,4.56,16.3,5.15,8.45,7.16,10.6,5.61,6.87,5.31,12.1,2.66,0.27,11.7,16,9.66,6.15,5.21,7.12,6.21
NC(=O)c1ccc(Oc2nccc(-c3c(-c4ccc(F)cc4)ncn3C3CCNCC3)n2)cc1,9.48,5.32,10.6,2.12,4.3,2.24,6.2,5.07,7.97,4.31,6.41,2.8,4.67,-0.03,10.9,1.55,2.99,2.2,5.79,3.11
NC(=O)Cc1ccccc1Oc1nccc(-c2c(-c3ccc(F)cc3)ncn2C2CCNCC2)n1,1.69,3.58,7.12,0.37,0.79,3.6,2.14,-0.19,4.04,3.93,5.76,1.11,3.64,5.56,3.38,5.79,3.25,2.51,0.95,3.81
CN1CCN(CCCNc2nc3ccc(Oc4ccc(NC(=O)Nc5cc(C(F)(F)F)ccc5F)cc4)cc3[nH]2)CC1,59.2,32.6,76.4,2.11,4.41,29.5,90.7,36,80.7,14.1,25.8,-0.13,5.78,6.22,7.87,76.2,86.2,38.8,74.9,65.8
CS(=O)(=O)CCNCc1cc(-c2cc3c(Nc4ccc(OCc5cccc(F)c5)c(Cl)c4)ncnc3s2)cs1,8.6,9.29,13.6,2.14,4.9,8.52,11.1,4.52,5.56,4.84,11.2,4.58,3.68,4.47,4.63,7.3,7.36,4.33,7.85,8.47
C[C@@H](Oc1cc(-n2cnc3ccc(OCC4CCN(C)CC4)cc32)sc1C(N)=O)c1ccccc1Cl,88.3,26.5,75.7,10.9,54.2,12.7,62.1,14.7,64.7,39.8,84.7,3.53,3.93,5.71,13.7,6.25,18.2,5.76,16.7,8.22
COc1cc(Nc2ncc3c(C)nc(-c4cccc(Oc5ccccc5)c4)n3n2)cc(OC)c1OC,4.06,3.72,10.5,2.21,5.9,1.26,1.96,1.43,9.34,0.58,10.4,0.9,0.75,5.25,6.67,4.22,29.1,8.26,43,3.87
COc1cc(C)c(N(C)C(=O)CN(C)C)cc1Nc1nc(Nc2cccc(F)c2C(N)=O)c2cc[nH]c2n1,3.08,4.02,7.22,0.9,0.89,1.14,-0.57,-2.16,2.56,0.52,2.38,-0.14,1.16,14.7,45.8,6.8,3.71,8.2,4.18,3.57
CCc1ccc(Oc2nccc(-c3c(-c4ccc(F)cc4)ncn3C3CCNCC3)n2)cc1,6.47,2.2,10.4,1.14,3.96,4.41,8.8,2.14,4.49,1.82,13.8,0.83,-0.45,-1.83,2.07,3.04,7.38,3.58,4.57,4
O=C(Nc1n[nH]c2nc(-c3ccc(O)cc3)c(Br)cc12)C1CC1,14,25.9,67.1,12.8,55.5,7.49,24.4,19.7,64.6,12,41.3,14.7,2.41,9.91,18.5,11.8,28.1,5.98,21,12.1
COc1cc2ncn(-c3cc(OCCc4ccccc4)c(C(N)=O)s3)c2cc1OC,3.75,10.5,51.4,8.08,44.9,1.08,10.7,5.35,39.8,10.8,49.9,0.72,1.86,3.82,4.2,3.22,23.2,0.58,9.89,6.66
